Values joined by “and” are separate entries in the source; they are usually repeats but may differ in a detail not shown here. Identical values can stand only once. Inconclusive results are not listed. Entries that show only a call come without a potency. Values without a mark were called inactive. Active and inactive are the calls of the source. Calls follow the shape of the dose curve; as a rule, active = well fitted curve in the direction sought with a large enough effect; inconclusive = small, poorly fitted or top-dose-only effect, or another doubt; inactive = no such curve, though single readings can be large; an effect the other way counts as inactive or inconclusive.
Key:
[1] = biological target: Cellular tumor antigen p53 (Homo sapiens) (UniProt P04637); assay: Primary qHTS for small molecule compounds that upregulate eGFP-tagged delta133p53alpha (in N-terminal) cells. (AID 2060322); conditions: NCI-H358 eGFP-delta133p53alpha fluorescence, 24 h; activation: active compounds read high; also: nearly all actives have a fitted effect of over 75% in size; also: potency is read from the fitted curve at half-maximal effect
Outline: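 NCI-H358 cells pre-induced 24 h with 10 ng/ml doxycycline to express N-terminal eGFP-delta133p53alpha, then dosed 24 h at 37C without doxycycline; fixed, Hoechst-stained, GFP intensity by laser scanning cytometry, normalized to DMSO (0%) and 57.5 uM 5-azacytidine (100%).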

[2] = biological target: Aldehyde dehydrogenase, mitochondrial (Homo sapiens) (UniProt P05091); assay: qHTS for Inhibitors of the Aldehyde Dehydrogenase Family (ALDH2) Primary screen (AID 2061308); conditions: ALDH2 enzyme inhibition qHTS, 1536-well; series mostly up to 56 µM; also: nearly all actives have a fitted effect of over 55% in size
[3] = biological target: Retinaldehyde dehydrogenase 3 (Homo sapiens) (UniProt P47895); assay: qHTS for Inhibitors of the Aldehyde Dehydrogenase Family (ALDH1A3) Validation screen (AID 2061312); conditions: ALDH1A3 enzyme inhibition qHTS validation, fluorescence; series mostly up to 84.7 µM; also: nearly all actives have a fitted effect of over 45% in size
[4] = biological target: Retinaldehyde dehydrogenase 3 (Homo sapiens) (UniProt P47895); assay: qHTS for Inhibitors of the Aldehyde Dehydrogenase Family (ALDH1A3) Primary screen (AID 2061315); conditions: ALDH inhibition qHTS; series mostly up to 56 µM
[5] = BET inhibitor-based combinations targeting novel dependencies in MECOM-rearranged (r) AML: SET-2 cell line (AID 2202231); conditions: SET-2 AML cells viability, CellTiter-Glo luminescence, 48 h; viability: active compounds read low, concentration not given here; also: nearly all actives have a fitted effect of over 35% in size; also: potency is read from the fitted curve at half-maximal effect
Outline: (§1)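 A 48 hr incubation preceded viability reading by CellTiter-Glo, with 15 min room-temperature development. Dose series had 11 points; normalization used DMSO and empty wells; AUC was computed and mean-centered per line as Z-AUC.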

[6] = BET inhibitor-based combinations targeting novel dependencies in MECOM-rearranged (r) AML: OCI-AML3 cell line (AID 2202232); conditions: CellTiter-Glo luminescence, 48 h; Potency: OCI-AML3 viability; series mostly up to 46 µM; also: nearly all actives have a fitted effect of over 35% in size; also: potency is read from the fitted curve at half-maximal effect
Outline: as §1

[7] = BET inhibitor-based combinations targeting novel dependencies in MECOM-rearranged (r) AML: HNT-34 cell line (AID 2202234); conditions: HNT-34 AML viability, CellTiter-Glo luminescence, 48 h; series mostly up to 46 µM; also: nearly all actives have a fitted effect of over 35% in size; also: potency is read from the fitted curve at half-maximal effect
Outline: (§2)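 Each compound is tested in an 11-point concentration series against 500 seeded cells/well for 48 hr. The luminescent viability signal is normalized to DMSO and blank wells, then reduced to AUC and a cell-line-centred Z-AUC.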

[8] = BET inhibitor-based combinations targeting novel dependencies in MECOM-rearranged (r) AML: UCSD-AML1 cell line (AID 2202235); conditions: UCSD-AML1 AML cells viability, CellTiter-Glo, 48 h; series mostly up to 46 µM; also: nearly all actives have a fitted effect of over 40% in size; also: potency is read from the fitted curve at half-maximal effect
Outline: as §2

[9] = BET inhibitor-based combinations targeting novel dependencies in MECOM-rearranged (r) AML: AML-194 cell line (AID 2202237; also: nearly all actives have a fitted effect of over 40% in size; also: potency is read from the fitted curve at half-maximal effect); conditions: AML-194 (MECOM-r AML) viability, CellTiter-Glo, 48 h; series mostly up to 46 µM
Outline: as §1

[10] = BET inhibitor-based combinations targeting novel dependencies in MECOM-rearranged (r) AML: MV-4-11 cell line (AID 2202233); conditions: MV-4-11 AML viability, CellTiter-Glo luminescence, 48 h; series mostly up to 46 µM; also: nearly all actives have a fitted effect of over 45% in size; also: potency is read from the fitted curve at half-maximal effect
Outline: as §2

[11] = BET inhibitor-based combinations targeting novel dependencies in MECOM-rearranged (r) AML: AML-191 cell line (AID 2202236; also: nearly all actives have a fitted effect of over 35% in size; also: potency is read from the fitted curve at half-maximal effect); conditions: AML-191 viability, CellTiter-Glo luminescence, 48 h; series mostly up to 46 µM
Outline: as §1

Cellular tumor antigen p53 (Homo sapiens), sequence (P04637 whole entry, looked up): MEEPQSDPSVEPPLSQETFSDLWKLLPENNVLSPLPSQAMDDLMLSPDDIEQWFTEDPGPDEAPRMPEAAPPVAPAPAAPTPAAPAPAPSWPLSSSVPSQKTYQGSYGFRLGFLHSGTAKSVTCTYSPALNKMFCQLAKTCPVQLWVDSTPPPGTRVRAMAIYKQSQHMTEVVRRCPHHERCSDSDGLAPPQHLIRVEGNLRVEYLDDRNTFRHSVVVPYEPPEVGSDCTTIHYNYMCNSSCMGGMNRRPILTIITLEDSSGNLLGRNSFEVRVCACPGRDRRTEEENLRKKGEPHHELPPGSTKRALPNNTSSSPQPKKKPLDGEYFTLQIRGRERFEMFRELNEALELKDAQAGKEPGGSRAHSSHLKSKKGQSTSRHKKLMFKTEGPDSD

For `Cc1c(F)cc(C(=O)NC2CC2)cc1-c1ccc(C(=O)NCC(C)(C)C)cn1`, the activation [1] was 2.86%, the Potency [2] was “inactive” and the Potency [3] was “inactive”. For the same compound, the Potency [4] was “inactive”, the viability [5] was 92.7% and the Potency [6] was “inactive”. The Potency [7] was “inactive”, the Potency [8] was “inactive” and the Potency [9] was “inactive”.
With `COc1ccc2cc(OCC3(C(=O)O)CN(C(=O)c4ccc(F)cc4)C3)ccc2c1` the activation [1] was 2.86%, the Potency [2] was “inactive” and the Potency [3] was “inactive”. For the same compound, the Potency [4] was “inactive”, the viability [5] was 113% and the Potency [6] was “inactive”. For the same compound, the Potency [8] was “inactive” and the Potency [9] was “inactive”.
For `CC1(C)CCC(c2ccc(Cl)cc2)=C(CN2CCN(c3ccc(C(=O)NS(=O)(=O)c4ccc(N[C@H](CCN5CCOCC5)CSc5ccccc5)c(S(=O)(=O)C(F)(F)F)c4)cc3)CC2)C1`, the Potency [1] was 26900 nM (active), the Potency [2] was “inactive” and the Potency [3] was “inactive”. For the same compound, the Potency [4] was “inactive”, the Potency [5] was 1320 nM (active) and the Potency [10] was 332 nM (active). The Potency [7] was 468 nM (active), the Potency [8] was 1050 nM (active) and the Potency [11] was 742 nM (active). The Potency [9] was 833 nM (active).
For `NCC1CCN(c2nccc(-c3ccc4ccccc4c3)n2)CC1`, the Potency [1] was 23900 nM (active), the Potency [2] was “inactive” and the Potency [3] was “inactive”. For the same compound, the Potency [4] was “inactive”, the Potency [5] was 16600 nM (active) and the Potency [6] was 4680 nM (active). The Potency [10] was 4170 nM (active), the Potency [8] was 2950 nM (active) and the Potency [11] was 2630 nM (active). For the same compound, the Potency [9] was 2950 nM (active).
In the case of `Cc1nnc(C(C)C)n1C1CC2CCC(C1)N2CC[C@H](NC(=O)C1CCC(F)(F)CC1)c1ccccc1` (stereo partly specified), the activation [1] is reported as -6.68%, the Potency [2] is reported as “inactive” and the Potency [3] is reported as “inactive”. The Potency [4] was “inactive”, the viability [5] was 113% and the Potency [6] was “inactive”. For the same compound, the Potency [7] was “inactive”, the Potency [8] was “inactive” and the Potency [11] was “inactive”. The Potency [9] was “inactive”.
In the case of `Cc1c(-c2ccnn2C)cc(C(=O)NCc2ccc(S(C)(=O)=O)cn2)c(=O)n1-c1cccc(C(F)(F)F)c1`, the activation [1] is reported as -2.86% and -5.25%, the Potency [2] is reported as “inactive” and the Potency [3] is reported as “inactive”. For the same compound, the Potency [4] was “inactive”, the viability [5] was 103% and the Potency [10] was “inactive”. For the same compound, the Potency [7] was “inactive”, the Potency [8] was “inactive” and the Potency [11] was “inactive”.

From PubChem BioAssay (NCATS)
